Gli-Sufu antag – Gli-Sufu pathway antagonism; hit rate 0.74% among 340,000; Sufu-KO-LIGHT fibroblasts, Gli luciferase reporter luminescence; AID 588413; inhibition, % at 5 µM;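 active means inhibition above about 55%, limit read from the data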
Mdm2-MdmX inh – human Mdm2/MdmX binding inhibition | O15151+Q00987 | SaOS-2 split-luciferase Mdm2/MdmX complementation, luminescence | inhibition, % at 8 µM | hit rate 3% among 330,000;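 active means inhibition of at least 50% at 8 µM in the primary screen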
Target sequence (O15151 whole entry, looked up): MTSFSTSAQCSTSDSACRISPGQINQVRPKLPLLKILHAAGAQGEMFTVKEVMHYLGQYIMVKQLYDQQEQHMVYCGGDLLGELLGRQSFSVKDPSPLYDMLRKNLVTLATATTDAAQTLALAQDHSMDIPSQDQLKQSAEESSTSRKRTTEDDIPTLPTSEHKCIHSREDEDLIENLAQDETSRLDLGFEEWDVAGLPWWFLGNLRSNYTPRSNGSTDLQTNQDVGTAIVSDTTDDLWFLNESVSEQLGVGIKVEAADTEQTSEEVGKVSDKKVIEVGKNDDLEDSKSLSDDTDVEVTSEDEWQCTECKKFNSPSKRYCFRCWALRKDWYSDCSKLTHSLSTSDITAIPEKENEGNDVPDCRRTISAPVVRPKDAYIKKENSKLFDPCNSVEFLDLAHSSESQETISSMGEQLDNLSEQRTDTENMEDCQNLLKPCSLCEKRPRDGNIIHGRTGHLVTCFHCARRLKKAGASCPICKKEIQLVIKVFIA
Target sequence (Q00987 whole entry, looked up): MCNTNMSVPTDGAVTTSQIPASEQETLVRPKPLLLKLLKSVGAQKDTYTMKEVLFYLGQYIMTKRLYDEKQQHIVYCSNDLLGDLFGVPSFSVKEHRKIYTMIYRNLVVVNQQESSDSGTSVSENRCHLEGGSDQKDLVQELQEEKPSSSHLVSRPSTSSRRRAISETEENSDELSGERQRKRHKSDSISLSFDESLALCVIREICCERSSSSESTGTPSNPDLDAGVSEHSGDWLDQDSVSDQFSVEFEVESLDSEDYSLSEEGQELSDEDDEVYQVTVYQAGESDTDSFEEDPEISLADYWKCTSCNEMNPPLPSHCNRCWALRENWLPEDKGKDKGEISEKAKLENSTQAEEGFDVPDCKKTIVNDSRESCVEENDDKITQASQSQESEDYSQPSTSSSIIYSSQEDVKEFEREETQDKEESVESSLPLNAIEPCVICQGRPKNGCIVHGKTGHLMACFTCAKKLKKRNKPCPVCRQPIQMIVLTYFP
PAX8 reporter – PAX8 transcriptional activity inhibition. AID 652154. hit rate 1.2% among 360,000. RMG-I TPO-luciferase reporter, SteadyGlo, 24 h. inhibition, % at 12.6 µM;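 active means mean replicate inhibition at least 60% with every replicate also reaching 60%; inconclusive means only one of the two criteria is met; inactive means mean below 60% and not all replicates reaching 60%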;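 further: luciferase light reporting Pax8 driven TPO promoter activity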
Beta apoptosis – beta cell apoptosis inhibition | INS-1E cytokine-induced death, ATP luminescence, 48 h; percent of positive-control rescue, neutral wells zero | protection from apoptosis, % (no concentration beside the values) | hit rate 0.8% among 300,000;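 active means Every replicate reaches about 75%, or at least half do and their mean reaches it too, limit read from the data; inconclusive means At least half of replicates reach the limit but their mean does not; inactive means Under half of replicates reach the limit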;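 further: higher means more ATP so stronger rescue from cytokine killing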
Shn3 3UTR inh – inhibitors of Schnurri-3 3'UTR reporter in osteoblasts; hit rate 0.52% among 360,000; inhibition, % at 12.5 µM; Clone20 osteoblast Shn3 3'UTR firefly luciferase, 24 h;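 active means mean inhibition of at least 75% with every replicate also reaching 75%; inconclusive means mean inhibition at least 75% but some replicate below; inactive means mean inhibition below 75%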
CSC inhib – blocks cancer stem cells | cancer stem cell-like cells viability, luminescence | inhibition, % at 7.5 µM | hit rate 1.1% among 300,000 | AID 2717; in the data active means inhibition above about 75%; inconclusive means no clear call, values can overlap the other calls; tested in HMLE shEcad cells
Mdm2 MdmX conf – human Mdm2/MdmX binding inhibition, confirmed; shares compounds with Mdm2-MdmX inh; luminescent assay; inhibition, % at 8 µM; hit rate 55% among 10,000; in the data active means inhibition above about 40%
FLuc counter – full-length luciferase inhibition in Mdm2/MdmX counter-screen. shares compounds with Mdm2-MdmX inh. SaOS-2 full-length luciferase counterscreen, luminescence. inhibition, % at 8 µM. hit rate 77% among 6,200. AID 504607;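 active means mean inhibition at 8 µM reaching about 37%, which flags the compound as non-specific, limit read from the data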;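 further: p53-null SaOS-2 cells with luciferase driven by a doxycycline-inducible promoter; compound on cells about two nights before reading with doxycycline added after day one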
Each line names hits and unclear results; the compound was inactive in the other large screens (follow-up assays come after a bar, where shown). Rows were chosen to be rich in hits. Some 4% of all compounds tested hit in one or more screens of this group.

CNC[C@H]1OCCCC[C@@H](C)Oc2ccc(NC(=O)Nc3ccc(F)cc3)cc2C(=O)N([C@@H](C)CO)C[C@H]1C	none (no result: Gli-Sufu antag, Mdm2-MdmX inh, Beta apoptosis, Shn3 3UTR inh, CSC inhib)
Cc1nnc(N2CCCC(C(=O)Nc3cc(F)ccc3F)C2)c2nn(-c3ccccc3)c(C)c12 (stereo unspecified)	Mdm2-MdmX inh 96 (no result: PAX8 reporter) | Mdm2 MdmX conf 50 | FLuc counter 73
COc1ccc(OCC(=O)Nc2cc(-c3nn(C)c(=O)c4ccccc34)ccc2N2CCOCC2)cc1	Mdm2-MdmX inh 67 | Mdm2 MdmX conf inactive
Nc1ncn([C@@H]2O[C@H](CO)[C@@H](O)[C@H]2O)c(=O)n1	Mdm2-MdmX inh 52.2 | Mdm2 MdmX conf 50.3 | FLuc counter 58.6
O=C(N/N=C/c1cn(-c2ccccc2)nc1-c1cc2ccccc2o1)c1ccccc1Br	none
C[C@H](CO)N1C[C@H](C)[C@H](CN(C)C(=O)CCCN(C)C)OCCCC[C@H](C)Oc2ccc(NC(=O)Nc3ccc(C(F)(F)F)cc3)cc2C1=O	none (no result: Gli-Sufu antag, Mdm2-MdmX inh, Beta apoptosis, Shn3 3UTR inh, CSC inhib)
CCc1cc2c(=O)n(Cc3ccco3)c(SCc3c(C)noc3C)nc2s1	Mdm2-MdmX inh 72 | Mdm2 MdmX conf 66 | FLuc counter 48
CC(C)Cn1c(N)c(C(=O)COC(=O)c2cc(C(F)(F)F)nc3ccccc23)c(=O)n(C)c1=O	none (no result: Shn3 3UTR inh)
Cc1ccc(C)c(CSc2nc3[nH]ncc3c(=O)[nH]2)c1	Mdm2-MdmX inh 56.0 | Mdm2 MdmX conf 68.2 | FLuc counter 48.1
CC1CC2(C)Oc3ccccc3CC2C(C)C1CNCCCN(C)C (stereo unspecified)	Mdm2-MdmX inh 96.7 | Mdm2 MdmX conf 99.6 | FLuc counter 55.0
O=C1C(=O)N(CCCn2ccnc2)C(c2ccc(Br)cc2)/C1=C(\O)c1ccc2c(c1)OCCO2 (stereo unspecified)	none
O=C(c1c[nH]c2ccccc12)N1CCN(Cc2ccccc2)CC1	none
Cc1cc(SCc2ccc(Cl)cc2Cl)nc(=O)[nH]1	Mdm2-MdmX inh 53 | Mdm2 MdmX conf inactive
CC(=O)N(C)C[C@@H]1Oc2cc(-c3cccc(F)c3)ccc2S(=O)(=O)N([C@H](C)CO)C[C@@H]1C	none (no result: Gli-Sufu antag, Mdm2-MdmX inh, Beta apoptosis, Shn3 3UTR inh, CSC inhib)
O=C(COc1ccc2ccccc2c1)NNC(=O)C(=O)Nc1ccccc1	Mdm2-MdmX inh 53.1 | Mdm2 MdmX conf 60.2 | FLuc counter 99.0
COc1cc(-c2nc(C(=O)NCC3CCCO3)cc3c2[nH]c2ccccc23)cc(OC)c1OC (stereo unspecified)	Mdm2-MdmX inh 86 (no result: PAX8 reporter) | Mdm2 MdmX conf 54 | FLuc counter 56
CCOc1ccccc1C(=O)Nc1ccc2nc(N3CCN(c4ncccn4)CC3)cc(C)c2c1	Mdm2-MdmX inh 95.8 (no result: PAX8 reporter, Shn3 3UTR inh) | Mdm2 MdmX conf 84.2 | FLuc counter 51.1
COc1ccccc1CNC(=O)C[C@@H]1CC[C@H]2[C@@H](COC[C@@H](O)CN2C(=O)Nc2ccccc2)O1	none (no result: Gli-Sufu antag, Mdm2-MdmX inh, Beta apoptosis, Shn3 3UTR inh, CSC inhib)
CC(C)(C)NNC(=S)Nc1ccc(S(=O)(=O)N2CCOCC2)cc1	none
C[C@@H]1CN([C@H](C)CO)C(=O)Cc2cc(NC(=O)C3CC3)ccc2O[C@@H]1CN(C)Cc1ccc2c(c1)OCO2	none (no result: Gli-Sufu antag, Mdm2-MdmX inh, Beta apoptosis, Shn3 3UTR inh, CSC inhib)
Nc1nc(N)nc(-c2ccccc2O)n1	none (no result: PAX8 reporter)
COc1cc(C#Cc2c(C=O)n(C)c3ccccc23)cc(OC)c1	Mdm2-MdmX inh 65.6 | Mdm2 MdmX conf inactive | FLuc counter 77.8
Cc1ccc(F)c([C@H]2C3C=CCC(c4ccccc4)C3C(=O)N2Cc2ccccc2)c1 (stereo partly specified)	Mdm2-MdmX inh 58, Beta apoptosis 109, CSC inhib 122 | Mdm2 MdmX conf inactive
COc1ccccc1N(Cc1ccccc1)S(=O)(=O)c1cccc(C(=O)Nc2ncccc2C)c1	none
COc1ccc(NC(=O)Cc2ccccc2)cn1	none
CC(=O)n1cc(N(C(=O)CCl)c2ccc(Cl)cc2)c2ccccc21	Mdm2-MdmX inh 98.6 (no result: PAX8 reporter) | Mdm2 MdmX conf 100.0 | FLuc counter inactive
CCCNC(=O)C[C@@H]1C[C@@H]2c3cc(NC(=O)c4cccnc4)ccc3O[C@@H]2[C@H](CO)O1	none (no result: Gli-Sufu antag, Mdm2-MdmX inh, Beta apoptosis, Shn3 3UTR inh, CSC inhib)
FC(F)(F)c1nnc(-c2ccccc2)nc1Sc1ccccc1	Mdm2-MdmX inh 52 (no result: PAX8 reporter) | Mdm2 MdmX conf inactive

Compound activity deposited in PubChem BioAssay by several laboratories.
